# Only some compounds are listed: those with a hit (about 4.3% of all), similar ones and a draw of the others.
# MCF10A rereplic: A quantitative high throughput screen for small molecules that induce DNA re-replication in MCF 10a normal breast cells; MCF 10A DNA re-replication, Hoechst nuclear intensity, 48 h; 350,000 tested, 2.9% active; AID 624296, 2012; Potency, µM (top dose mostly 46.1 µM), inactives show at the top dose activity, positive = re-replication, actives largely listed as activators; further: potency means the concentration at half of the fitted maximal effect; % of control where 0% means no effect; nearly all actives have a fitted effect of over 50% in size
# Giardia kill: Small Molecules that selectively kill Giardia lamblia: qHTS; Giardia lamblia trophozoite viability; activity change, % at 7.66 µM, hits read low; 340,000 tested, 0.15% active; AID 540267, 2011; in the data active means activity change below about -80%; inconclusive means between about -30% and that limit;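 further: parasites exposed to compound for two days anaerobically before the ATP read; on the % scale 0 is the no-effect control and ±100 the full control effect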
#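 Trophozoite viability was measured as ATP-dependent luminescence, read 15-30 min after reagent addition. Before that, parasites at 100 cells/well were exposed to compounds for 48 h, anaerobically, at 37 deg C.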
# SW480 rereplic: A quantitative high throughput screen for small molecules that induce DNA re-replication in SW480 colon adenocarcinoma cells; SW480 DNA re-replication, Hoechst DNA content imaging, 48 h; Potency, µM (titrated, usually from 46.1 µM), without a hit: at the highest dose re-replication activation, actives largely listed as activators; 340,000 tested, 1.8% active; AID 624297, 2012; further: potency means the concentration at half of the fitted maximal effect; % of control where 0% means no effect; nearly all actives have a fitted effect of over 55% in size
#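 DNA re-replication was detected as more nuclei of elevated Hoechst intensity after 48 hr exposure to compound (23 nL pinned per well of 250 cells).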
# uPA generation: qHTS for Inhibitors of Cell Surface uPA Generation | cell surface uPA generation assay, qHTS | Potency, µM (highest dose often 38.3 µM), inactives show at the highest dose activity change, negative = inhibition, usual class: inhibitors | 330,000 tested, 0.31% active | AID 540303, 2011; active means well fitted inhibition curve with a large enough effect; inconclusive means small, poorly fitted or top-dose-only effect; inactive means no such curve, though single readings can be large or run the other way; tested in mouse RAW 264.7 cells; further: potency means the concentration at half of the fitted maximal effect; on the % scale 0 is the no-effect control and ±100 the full control effect; nearly all actives have a fitted effect of over 55% in size
# An asterisk follows results filed as active; ? = inconclusive; · = no result shown; ! = a repeat was not active; [ ] = another dose, or the depositor's remark. Unless noted, the call rests on the fitted dose curve; in most records, active means well fitted activation curve with a large enough effect; inconclusive means small, poorly fitted or top-dose-only effect; inactive means no such curve, though single readings can be large or run the other way.
SMILES,MCF10A rereplic,Giardia kill,SW480 rereplic,uPA generation
CC(NC(=O)CN(c1cccc(C(F)(F)F)c1)S(=O)(=O)c1ccc(Cl)c([N+](=O)[O-])c1)c1ccccc1 (stereo unspecified),?,7.1,?,-20.3%
COc1ccc(CCn2c(=N)c(C(=O)NC3CCCC3)cc3c(=O)n4ccccc4nc32)cc1,20.6µM*,-26.2,23.1µM*,-10.3%
CCN1C(=O)c2cccc3c(S(=O)(=O)N4CCNCC4)ccc1c23,?,7.9,6.51µM*,11.9%
CC(C)N(C(=O)CSc1nnc(C2CC2)n1C1CC1)c1ccccc1,23.9%,7.2,-579.5%,4.3%
CNc1ccc(/C=C/C(=O)c2cccc3ccccc23)cc1[N+](=O)[O-],?,-9.2,16.4µM*,-8.8%
COc1ccccc1N1CCN(c2cc(=O)n(Cc3ccc(F)cc3)c(=O)[nH]2)CC1,?,5.6,16.4µM*,2.82µM*
Cc1nnc(SCC(=O)N2c3ccccc3Sc3ccccc32)n1N,9.2µM*,2.1,23.1µM*,8.4%
COc1ccc(-c2ccc(-c3cc(=O)oc4cc(OC)c(OC)c(OC)c34)cc2)cc1F,?,0.2,-16.2%,5.5%
Fc1ccc(C2NC(=S)NC3=C2N2CCC3CC2)cc1 (stereo unspecified),13µM*,-6.0,1.7%,-10.1%
O=C1C=C(c2ccc3c(c2)OCO3)C[C@@H](c2ccc3c(c2)OCO3)C1,3.4%,-17.5,-8.8%,1.3%
C=CCn1c(COc2cccc(C)c2)nnc1SCC(=O)NC(=O)NCc1ccco1,18.4µM*,-5.6,-1.1%,4.0%
O=C1C2CCCN2C(c2ccc(F)cc2)N1c1ccc(Cl)cc1 (stereo unspecified),8.0%,-11.3,3.1%,5.01µM*
O=S(=O)(Nc1cccc(-c2ccc(N3CCCCCC3)nn2)c1)c1cccc(F)c1,-1.9%,13.8,0.3%,19.8%
O=C(NNC(=O)c1ccccc1O)c1ccc(NS(=O)(=O)c2ccc(F)cc2)cc1,11.1%,-22.5,?,-5.8%
COC(=O)Cn1c(=O)c(C(=O)CCl)c(N)n(Cc2ccccc2)c1=O,5.17µM*,21.6,?,-16.1%
NNC(=O)c1oc2nc(-c3ccc(Cl)cc3)cc(-c3ccccc3)c2c1N,8.2µM*,?,23.1µM*,-2.2%
C#CCOCCOCCOCCNc1nc(N2CCN(C(=O)CCCCCCCCCCNC(=O)[C@H](CCCCN)n3cc(C)nn3)CC2)nc(N2CCN(C(=O)CCCCCCCCCCNC(=O)[C@@H]([C@H](C)O)n3cc(C)nn3)CC2)n1,?,-16.3,-2.3%,?
Cn1c(CCN2CCCC2)nc2cc(NS(=O)(=O)c3ccc(Cl)cc3)ccc21,?,-10.5,20.6µM*,?
COc1ccc([C@H]2CC(=O)C=C(c3cc(Br)ccc3OC)C2)cc1,?,-4.0,?,?
COc1ccc(Cn2c(=N)c(C(=O)NC3CCCCC3)cc3c(=O)n4ccccc4nc32)cc1,4.11µM*,13.0,4.61µM*,-0.7%
CC(=O)N=c1c(C#N)cc2c(=O)n3cccc(C)c3nc2n1CCCOC(C)C,?,-0.8,20.6µM*,0.0%
CCCCCCCCc1nnc(N)s1,1.9%,8.4,5.0%,-4.4%
Cc1cc(C)nc(N(C#N)Cc2cccc(Cl)c2)n1,8.4%,35.1,10.5%,-14.1%
Cn1c(/C=C/c2ccc(Cl)cc2Cl)c([N+](=O)[O-])c(=O)n(C)c1=O,2.91µM*,-1.9,9.2µM*,?
Cc1ccc2cccc(NC(=S)NC(=O)c3ccccc3)c2n1,?,13.2,16.4µM*,0.6%
SMILES,MCF10A rereplic,Giardia kill,SW480 rereplic,uPA generation
CN(C)Cc1ccccc1Sc1ccccc1Br,2.2%,7.9,-2.7%,1.5%
CCOc1ccc(N(C)Cc2cc(=O)oc3ccc(OCC)cc23)cc1,5.3%,36.0,-2.1%,-3.7%
Cc1cccn2cc(CNc3ccccc3)nc12,12.9%,-16.9,-3.2%,·
COc1ccc2c(c1)NC(c1ccc(N(C)C)cc1)c1cccn1-2 (stereo unspecified),?,2.9,18.4µM*,1.7%
C(=Cc1c[nH]c2ccccc12)c1nccc2ccccc12,1.64µM*,-22.7,6.51µM*,-14.6%
CC(NCc1ccc(OCc2ccc(Cl)cc2)cc1)C(O)c1ccccc1 (stereo unspecified),18.4µM*,-1.3,?,-2.0%
C=CCn1c(SCC(N)=O)nc2ccccc2c1=O,·,-14.5,·,·
CC1CC2OC2CC1COC(=O)C1CC2OC2CC1C (stereo unspecified),4.0%,4.7,8.0%,-3.7%
Cc1cccc2cc(C(c3nnnn3Cc3ccccc3)N3CCCc4ccccc43)c(=O)[nH]c12 (stereo unspecified),5.17µM*,-6.7,4.61µM*,-6.2%
O=S(=O)(c1ccccc1Br)N(Cc1ccccc1)Cc1ccco1,·,-6.9,·,·
COCCNC(=O)/C(C#N)=C\c1ccc(CNC(=O)C(=O)Nc2ccc(C)c(C)c2)o1,?,-26.6,-8.2%,9.1%
CN(C)S(=O)(=O)n1cc(/C=C(\NC(=O)c2ccccc2F)C(=O)N2CCCC2)c2ccccc21,15.2%,-6.1,-37.2%,-5.4%
CCCCCCCCNC(C)C(O)c1ccc(SC(C)C)cc1 (stereo unspecified),23.7µM*!,3.1,?,-3.4%
NS(=O)(=O)c1ccc(-c2ccc(C=C3C(=O)c4ccccc4C3=O)o2)cc1,1.1%,-14.0,-6.3%,7.5%
Nc1nonc1-n1nnc(C(=O)N/N=C/c2cccc(Cl)c2Cl)c1CN1CCCC1,?,-0.9,20.6µM*,1.1%
CC(C)c1c(C(=O)N/N=C/c2ccc(Cl)cc2Cl)nnn1-c1nonc1N,2.5%,12.0,-9.0%,?
COc1ccc(C2/C=C\CN(S(=O)(=O)c3ccc(C)cc3)C(C)C(=O)N2Cc2ccc(F)cc2)cc1 (stereo unspecified),·,-3.2,·,·
O=c1[nH]c(-c2ccccc2)ncc1OCc1ccccc1,-3.7%,14.1,-8.1%,2.5%
Cc1cccc(N2CCN(C(=S)Nc3ccc4nc(N5CCN(C)CC5)cc(C)c4c3)CC2C)c1 (stereo unspecified),18.4µM*,-88.6*,18.4µM*,-11.9%
CCC(CO)Oc1cc(NCc2ccc(F)cc2)c2ncn(C(C)C)c2c1 (stereo unspecified),23.1µM*,2.5,?,-10.0%
COc1ccccc1C(CCNS(=O)(=O)c1ccc(C)cc1)c1ccco1 (stereo unspecified),13µM*,-12.6,-110.3%,-1.2%
CCOc1ccc(N=C2SCCCN2C(=O)c2c(CC)noc2C)cc1,2.6%,-1.3,-3.7%,-6.2%
Cc1ccc2nc(NNC(=O)c3ccc(S(=O)(=O)N4CCc5ccccc5C4)cc3)sc2c1,9.2µM*,7.1,?,?
CCN(CC)C(=O)Cn1cc(C(=O)C(=O)NCCc2c[nH]c3ccccc23)c2ccccc21,1.7%,?,-25.1%,6.1%
COc1ccc([N+](=O)[O-])cc1/C=N/NC(=O)c1nonc1N,16.4µM*,-4.4,18.4µM*,-11.7%
Cc1ccc(C(=O)N/C(=C/c2ccc(-c3ccc([N+](=O)[O-])cc3)o2)C(=O)NCCCN(C)C)cc1,?,-11.4,23.1µM*,14.4%
C#CCOCCOCCOCCNc1nc(N2CCN(C(=O)CCCCCCCCCCNC(=O)[C@@H](CCSC)n3cc(CCO)nn3)CC2)nc(N2CCN(C(=O)CCCCCCCCCCNC(=O)[C@@H]([C@H](C)O)n3cc(C)nn3)CC2)n1,16.4µM*,8.6,-2.1%,-7.9%
CC1CCc2c(sc3nc(C4CC4)nc(N4CCN(C(=O)c5ccco5)CC4)c23)C1 (stereo unspecified),16.4µM*,20.0,?,-12.7%
COc1ccccc1NC(=O)C1=C(C)Nc2ncnn2C1c1ccccc1C (stereo unspecified),-187.6%[0.0737 µM],0.0,4.11µM*,3.9%
CCOC(=O)CN1C(=O)N[C@H](c2ccc(Br)cc2)C(C(C)=O)=C1C,6.51µM*,5.9,?,0.3%

# High-throughput results deposited in PubChem BioAssay by National Center for Advancing Translational Sciences (NCATS).
